Results: PubChem BioAssay AID1745853 (National Center for Advancing Translational Sciences (NCATS), 2022)
About 970 (3.9%) of roughly 25,000 compounds were called active. About 8% were inconclusive and are not listed. The sample holds actives, similar compounds and a random draw of the others, so the mix is not that of the screen. No rule for the calls is given here.

Key:
Test in all cases: Primary Screen for Target Class Profiling of Small Molecule Inhibitors of Methyltransferases
[1] = target: Catechol O-methyltransferase (Homo sapiens) (UniProt P21964); conditions: purified enzyme, MTase-Glo SAH luminescence; activity change, negative = inhibition: at 40 µM, stronger effect = lower value; outcome: 40 uM
Text: (§1) PI: Matthew D. Hall Ph.D. and Quinlin M. Hanson Ph.D.
(§2) National Center for Advancing Translational Sciences (NCATS)
(§3) National Institute of Health (NIH), Rockville, MD
(§4) Target class profiling (TCP) is a chemical biology approach amenable to investigating understudied biological targets. TCP is achieved by developing a generalizable assay platform and applying it to screen a curated set of compound libraries against representative members of a target class. Small molecule methyltransferases (SMMTase) are a subclass of methyltransferase that act on metabolites to modulate signaling pathways, metabolize xenobiotics, or balance the available methyl pool. We screened four curated libraries totaling 27,574 unique compounds against the SMMTases nicotinamide N-methyltransferase (NNMT), phenylethanolamine N-methyltransferase (PNMT), histamine N-methyltransferase (HNMT), glycine N-methyltransferase (GNMT), catechol O-methyltransferase (COMT), and guanidinoacetate N-methyltransferase (GAMT). The data generated by this TCP can be leveraged for informed tool molecule development. For example, in the associated publication we identified a chemotype of HNMT-selective inhibitors. Additionally, we identified a putative SMMTase-selective inhibitor with potential as a tool molecule for studying broader methyltransferase biology.
(§5) High-through put screening assays were developed at the National Center for Advancing Translational Science (NCATS) for the enzymes NNMT, PNMT, HNMT, GNMT, COMT, and GAMT. Enzymatic activity was measured as a function of SAM cofactor conversion using the MTase Glo kit (Promega) for all enzymes. All assays were performed in 1536-well format with substrates and SAM concentrations at KM values. Enzyme concentration and assay timing were optimized for 10-20% SAM conversion. Initial screening of 27,574 compounds was done as single-point assays using the highest compound concentration (40 uM). […] These compounds were replated in 11-point dose response and assayed against NNMT, PNMT, HNMT, GNMT, COMT, GAMT, and a counter-assay. The IC50 and efficacy (maximal response) values were determined for each dose-response curve. These values are also accounted for in the area under the curve (AUC) values.
(§6) PROTOCOL TABLE (as described by Inglese J, Shamu CE and Guy RK. 2007)
(§7) SEQUENCE No. (e.g., 1, 2, 3, etc.); […] (e.g., Cells, Incubation, Reagent, etc.); VALUE; DESCRIPTION.
(§8) 1; Reagent; 2 uL; SMMTase Enzyme (2x) in reaction buffer, columns 1- 48.
(§9) 2; Reagent; 1 uL; SAM (4x) in reaction buffer, columns 1-48.
(§10) 3; Controls; 23 nL; DMSO in column 4; sinefungin in DMSO (0 uM - 40 uM) in 7-point 1:2 dilution series (n = 2) in column 2.
(§11) 4; Compounds; 23 nL; Columns 5-48.
(§12) 5; Reagent; 1 uL; Substrate (4x) in reaction buffer, columns 2-48.
(§13) 6; Time; 20-30 min; Incubation.
(§14) 7; Reagent; 1 uL; MTase-Glo reagent (5X), columns 1-48.
(§15) 8; Time; 30 min; Incubation.
(§16) 9; Reagent; 5 uL; MTase-Glo Detection reagent, columns 1-48.
(§17) 10; Time; 30 min; Incubation, luminescence evolution.
(§18) 11; Detection; Luminescence; ViewLux uHTS Microplate Imager (PerkinElmer).
(§19) NOTES (numbers refer to Sequence numbers above)
(§20) 1, 2, 5. White Medium Binding Greiner 1536-well plates (Cat #789175-F, Greiner Bio-One, Monroe, NC); Reaction buffer: 50 mM Tris, pH 8.0, 3 mM MgCl2, 1 mM EDTA, 50 mM NaCl, 1 mM DTT, and 0.1 mg/mL BSA. Evaporation was prevented by covering assay plates with metal lids containing holes to allow gas diffusion.
(§21) 1. Six SMMTase were profiled: HNMT, GNMT, PNMT, COMT, NNMT, GAMT
(§22) 5. The corresponding substrate was used for each enzyme: HNMT - 5.3 uM Histamine; GNMT - >500 uM Glycine; PNMT - 16.2 uM Norephinephrine; COMT - 13.7 uM Norephinephrine; NNMT - 3.8 uM Nicotinamide; GAMT - 2.5 uM Guanidinoacetate.6, 8, 10. Room temperature
(§23) 6. Final reaction conditions: 10 nM COMT, 5 uM SAM, 15 uM norepinephrine, 50 mM Tris, pH 8.0, 3 mM MgCl2, 1 mM EDTA, 50 mM NaCl, 1 mM DTT, and 0.1 mg/mL BSA; refer to tables 2 and S1 for specific timing.
8. […]

[2] = target: Glycine N-methyltransferase (Homo sapiens) (UniProt Q14749); conditions: purified enzyme, MTase-Glo SAH luminescence; measured here: GNMT inhibition; at 40 µM; stronger effect = lower value
Text: as §1, §2, §3, §4, §5, §6, §7, §8, §9, §10, §11, §12, §13, §14, §15, §16, §17, §18, §19, §20, §21, §22, §23
8. […]

[3] = target: Guanidinoacetate N-methyltransferase (Homo sapiens) (UniProt Q14353); conditions: purified enzyme, MTase-Glo SAH luminescence; measured here: GAMT inhibition; at 40 µM; stronger effect = lower value
Text: as §1, §2, §3, §4, §5, §6, §7, §8, §9, §10, §11, §12, §13, §14, §15, §16, §17, §18, §19, §20, §21, §22, §23
8. […]

[4] = target: Histamine N-methyltransferase (Homo sapiens) (UniProt P50135); conditions: purified enzyme, MTase-Glo SAH luminescence; measured here: HNMT inhibition; at 40 µM; stronger effect = lower value
Text: as §1, §2, §3, §4, §5, §6, §7, §8, §9, §10, §11, §12, §13, §14, §15, §16, §17, §18, §19, §20, §21, §22, §23
8. […]

[5] = target: Nicotinamide N-methyltransferase (Homo sapiens) (UniProt P40261); conditions: purified enzyme, MTase-Glo SAH luminescence; measured here: NNMT inhibition; at 40 µM; stronger effect = lower value
Text: as §1, §2, §3, §4, §5, §6, §7, §8, §9, §10, §11, §12, §13, §14, §15, §16, §17, §18, §19, §20, §21, §22, §23
8. […]

[6] = target: Phenylethanolamine N-methyltransferase (Homo sapiens) (UniProt P11086); conditions: purified enzyme, MTase-Glo SAH luminescence; measured here: PNMT inhibition; at 40 µM; stronger effect = lower value
Text: as §1, §2, §3, §4, §5, §6, §7, §8, §9, §10, §11, §12, §13, §14, §15, §16, §17, §18, §19, §20, §21, §22, §23
8. […]
% is scaled to controls: 0 for no effect and ±100 for the full control effect.

Sequence of Glycine N-methyltransferase (Homo sapiens) (Q14749 whole entry, looked up): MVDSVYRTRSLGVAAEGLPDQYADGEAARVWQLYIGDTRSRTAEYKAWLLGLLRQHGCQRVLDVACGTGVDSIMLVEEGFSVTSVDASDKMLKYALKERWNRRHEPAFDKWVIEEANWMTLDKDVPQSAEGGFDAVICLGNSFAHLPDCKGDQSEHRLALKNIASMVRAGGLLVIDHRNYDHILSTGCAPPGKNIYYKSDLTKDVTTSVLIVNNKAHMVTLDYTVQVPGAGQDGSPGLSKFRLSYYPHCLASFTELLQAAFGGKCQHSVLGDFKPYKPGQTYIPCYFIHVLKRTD
Sequence of Phenylethanolamine N-methyltransferase (Homo sapiens) (P11086 whole entry, looked up): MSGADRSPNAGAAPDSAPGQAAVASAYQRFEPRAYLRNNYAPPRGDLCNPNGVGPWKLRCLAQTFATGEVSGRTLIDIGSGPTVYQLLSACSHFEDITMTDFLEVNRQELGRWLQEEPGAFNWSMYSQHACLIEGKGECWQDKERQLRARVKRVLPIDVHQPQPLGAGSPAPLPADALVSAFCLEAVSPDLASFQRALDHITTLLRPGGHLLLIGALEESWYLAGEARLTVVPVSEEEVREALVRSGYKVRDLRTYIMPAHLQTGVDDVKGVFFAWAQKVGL
Sequence of Nicotinamide N-methyltransferase (Homo sapiens) (P40261 whole entry, looked up): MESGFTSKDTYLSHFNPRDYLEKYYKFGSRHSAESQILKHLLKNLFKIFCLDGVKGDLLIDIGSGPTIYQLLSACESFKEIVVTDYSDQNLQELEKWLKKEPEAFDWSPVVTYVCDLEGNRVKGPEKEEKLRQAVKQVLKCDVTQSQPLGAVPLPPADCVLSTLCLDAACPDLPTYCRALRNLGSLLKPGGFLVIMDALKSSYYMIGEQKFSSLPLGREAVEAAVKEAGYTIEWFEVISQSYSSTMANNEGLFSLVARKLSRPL
Sequence of Histamine N-methyltransferase (Homo sapiens) (P50135 whole entry, looked up): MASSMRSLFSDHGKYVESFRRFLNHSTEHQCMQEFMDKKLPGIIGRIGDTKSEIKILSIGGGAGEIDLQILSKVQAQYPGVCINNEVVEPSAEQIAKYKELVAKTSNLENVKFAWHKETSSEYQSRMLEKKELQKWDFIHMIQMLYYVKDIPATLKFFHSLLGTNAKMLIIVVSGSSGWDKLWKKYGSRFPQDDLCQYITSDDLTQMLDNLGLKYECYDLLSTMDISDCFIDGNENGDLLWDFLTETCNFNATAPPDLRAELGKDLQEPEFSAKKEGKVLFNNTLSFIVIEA
Sequence of Catechol O-methyltransferase (Homo sapiens) (P21964 whole entry, looked up): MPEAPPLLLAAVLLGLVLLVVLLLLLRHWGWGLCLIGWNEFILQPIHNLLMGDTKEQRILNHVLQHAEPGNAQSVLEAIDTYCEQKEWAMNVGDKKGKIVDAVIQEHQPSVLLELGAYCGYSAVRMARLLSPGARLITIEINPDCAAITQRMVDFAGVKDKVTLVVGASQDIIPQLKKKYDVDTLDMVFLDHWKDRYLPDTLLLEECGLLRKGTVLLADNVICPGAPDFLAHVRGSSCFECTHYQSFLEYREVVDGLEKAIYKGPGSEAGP

SMILES	activity change, negative = inhibition [1]	activity change, negative = inhibition [2] [%]	activity change, negative = inhibition [3] [%]	activity change, negative = inhibition [4] [%]	activity change, negative = inhibition [5] [%]	activity change, negative = inhibition [6] [%]
CCOC(=O)c1cc2n(n1)CC(C)(C(=O)NC1CCCC1)N(c1ccc(C)c(C)c1)C2=O (centres undefined)	1.75% (inactive)	4.07	4.83	3.71	1.82	2.03
CCOC(=O)CC1(NC(=O)N2CCn3cccc3C2Cc2ccccc2)CCCCC1 (centres undefined)	-25% (inactive)	-7.26	-5.73	-9.85	-17.7	-40.7
CC(C)(C)c1ccc(S(=O)(=O)NCc2ccc(C(=O)Nc3cccnc3)cc2)cc1	-2.26% (inactive)	-3.93	-2.21	-1.56	-14.6	-7.18
COc1ccc(C2Cn3nnc(-c4noc(C5CCC5)n4)c3CO2)cc1 (centres undefined)	-14.4% (inactive)	-9.87	-9.12	-7.42	-17.1	-12.5
COC(=O)C(C)C1CCC2(C)C(=O)C=CC(C)(O)C2C1O (centres undefined)	-21.2% (inactive)	0.317	3.5	4.59	-8.83	5.47
COc1ccccc1CN1C(=O)c2cc3sccc3n2CC1(C)C(=O)NC1CCCC(C)C1C (centres undefined)	4.18% (inactive)	1.88	0	3.67	-3.12	1.29
COc1ccc(OC)c(CCNC(=O)CCn2ccc3cc(S(=O)(=O)N4CCCC4)ccc32)c1	1.88% (inactive)	1.91	4.56	3.65	-0.408	0.497
CC(C)CNc1ccnc(NCc2csc(-c3ccccc3)n2)n1	-4.4% (active)	-6.48	6.91	-83.3	-36.8	-16.1
CC1=C[C@@H](CNS(=O)(=O)c2cccc(C#N)c2)[C@H](C(C)C)C[C@H]1CC(=O)N(C)Cc1cccnc1	-5.31% (inactive)	-4.49	-3.45	-4.55	-23.9	-6.65
Cc1cc2c(F)c(Oc3ncnn4cc(OCC(C)O)c(C)c34)ccc2[nH]1 (centres undefined)	3.68% (inactive)	3.84	9.85	8.7	-17.3	-3.09
O=C(N[C@@H]1CN(C2CCOCC2)CC[C@@H]1CO)c1ccccc1	-14.8% (inactive)	-7.11	-12.7	-6.52	-17.2	-14.2
CCOC(=O)c1cc2n(n1)CC(C)(C(=O)NCc1ccccc1)N(CCCc1ccccc1)C2=O (centres undefined)	-0.428% (inactive)	1.98	0	4.53	-4.41	0.451
CCCN1C(=O)c2c(C(=O)NCc3ccc(OC(C)C)cc3)ncn2CC1(C)C(=O)NCc1ccccc1 (centres undefined)	7.93% (inactive)	0.786	0	10.9	0.527	8.93
CNC(=O)[C@@H]1CN(C(=O)c2ccc(OC)cc2C)C[C@H]1COC	-1.84% (inactive)	-2.55	-4.79	-1.32	-3.85	-0.512
